# Biological target: AgAbp1
# Experiment: SPOT peptide array binding signal intensity (averaged, normalized) (arbitrary units (background-subtracted, floor 0; scale differs between SH3 domains)); higher = stronger binding of the SH3 domain to the peptide
# Protocol: (§1)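 GST-tagged SH3 domains from S. cerevisiae (Sc), A. gossypii (Ag), C. albicans (Ca) and S. pombe (Sp) were incubated at 10 ug/ml overnight at 4 C on cellulose SPOT membranes carrying 292 synthetic 15-mer peptides mined from the S. cerevisiae proteome (cysteines replaced by serines). Binding was detected with anti-GST antibody, HRP secondary and chemiluminescence, quantified with Genespotter, and reported as normalized spot intensities averaged over biological replicates.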
row,Binder,SPOT peptide array binding signal intensity
1,KFIPSRPAPKPPSSA,1640

# Biological target: AgBbc1
# Experiment: as above
# Protocol: as §1
row,Binder,SPOT peptide array binding signal intensity
1,KFIPSRPAPKPPSSA,1210

# Biological target: AgBem1-D1
# Experiment: as above
# Protocol: as §1
row,Binder,SPOT peptide array binding signal intensity
1,KFIPSRPAPKPPSSA,98

# Biological target: AgBzz1-D1
# Experiment: as above
# Protocol: as §1
row,Binder,SPOT peptide array binding signal intensity
1,KFIPSRPAPKPPSSA,70

# Biological target: AgBzz1-D2
# Experiment: as above
# Protocol: as §1
row,Binder,SPOT peptide array binding signal intensity
1,KFIPSRPAPKPPSSA,69.5

# Biological target: AgCyk3
# Experiment: as above
# Protocol: as §1
row,Binder,SPOT peptide array binding signal intensity
1,KFIPSRPAPKPPSSA,≤ 0

# Biological target: AgFus1
# Experiment: as above
# Protocol: as §1
row,Binder,SPOT peptide array binding signal intensity
1,KFIPSRPAPKPPSSA,≤ 0

# Biological target: AgHof1
# Experiment: as above
# Protocol: as §1
row,Binder,SPOT peptide array binding signal intensity
1,KFIPSRPAPKPPSSA,26.2

# Biological target: AgHse1
# Experiment: as above
# Protocol: as §1
row,Binder,SPOT peptide array binding signal intensity
1,KFIPSRPAPKPPSSA,37

# Biological target: AgLsb1
# Experiment: as above
# Protocol: as §1
row,Binder,SPOT peptide array binding signal intensity
1,KFIPSRPAPKPPSSA,674

# Biological target: AgLsb4
# Experiment: as above
# Protocol: as §1
row,Binder,SPOT peptide array binding signal intensity
1,KFIPSRPAPKPPSSA,30.5

# Biological target: AgMyo5
# Experiment: as above
# Protocol: as §1
row,Binder,SPOT peptide array binding signal intensity
1,KFIPSRPAPKPPSSA,1380

# Biological target: AgNbp2
# Experiment: as above
# Protocol: as §1
row,Binder,SPOT peptide array binding signal intensity
1,KFIPSRPAPKPPSSA,11400

# Biological target: AgRvs167
# Experiment: as above
# Protocol: as §1
row,Binder,SPOT peptide array binding signal intensity
1,KFIPSRPAPKPPSSA,5.5

# Biological target: AgSho1
# Experiment: as above
# Protocol: as §1
row,Binder,SPOT peptide array binding signal intensity
1,KFIPSRPAPKPPSSA,≤ 0

# Biological target: AgSla1-D1-D2
# Experiment: as above
# Protocol: as §1
row,Binder,SPOT peptide array binding signal intensity
1,KFIPSRPAPKPPSSA,51

# Biological target: AgSla1-D3
# Experiment: as above
# Protocol: as §1
row,Binder,SPOT peptide array binding signal intensity
1,KFIPSRPAPKPPSSA,1

# Biological target: CaAbp1-D1
# Experiment: as above
# Protocol: as §1
row,Binder,SPOT peptide array binding signal intensity
1,KFIPSRPAPKPPSSA,1850

# Biological target: CaAbp1-D2
# Experiment: as above
# Protocol: as §1
row,Binder,SPOT peptide array binding signal intensity
1,KFIPSRPAPKPPSSA,1020

# Biological target: CaBbc1
# Experiment: as above
# Protocol: as §1
row,Binder,SPOT peptide array binding signal intensity
1,KFIPSRPAPKPPSSA,1910

# Biological target: CaBem1-D1
# Experiment: as above
# Protocol: as §1
row,Binder,SPOT peptide array binding signal intensity
1,KFIPSRPAPKPPSSA,1550

# Biological target: CaBzz1-D1
# Experiment: as above
# Protocol: as §1
row,Binder,SPOT peptide array binding signal intensity
1,KFIPSRPAPKPPSSA,1780

# Biological target: CaBzz1-D2
# Experiment: as above
# Protocol: as §1
row,Binder,SPOT peptide array binding signal intensity
1,KFIPSRPAPKPPSSA,1310

# Biological target: CaCyk3
# Experiment: as above
# Protocol: as §1
row,Binder,SPOT peptide array binding signal intensity
1,KFIPSRPAPKPPSSA,46

# Biological target: CaFus1
# Experiment: as above
# Protocol: as §1
row,Binder,SPOT peptide array binding signal intensity
1,KFIPSRPAPKPPSSA,75

# Biological target: CaHof1
# Experiment: as above
# Protocol: as §1
row,Binder,SPOT peptide array binding signal intensity
1,KFIPSRPAPKPPSSA,≤ 0

# Biological target: CaHse1
# Experiment: as above
# Protocol: as §1
row,Binder,SPOT peptide array binding signal intensity
1,KFIPSRPAPKPPSSA,2.25

# Biological target: CaLsb1
# Experiment: as above
# Protocol: as §1
row,Binder,SPOT peptide array binding signal intensity
1,KFIPSRPAPKPPSSA,≤ 0

# Biological target: CaLsb4
# Experiment: as above
# Protocol: as §1
row,Binder,SPOT peptide array binding signal intensity
1,KFIPSRPAPKPPSSA,190

# Biological target: CaMyo5
# Experiment: as above
# Protocol: as §1
row,Binder,SPOT peptide array binding signal intensity
1,KFIPSRPAPKPPSSA,24

# Biological target: CaNbp2
# Experiment: as above
# Protocol: as §1
row,Binder,SPOT peptide array binding signal intensity
1,KFIPSRPAPKPPSSA,6170

# Biological target: CaRvs167
# Experiment: as above
# Protocol: as §1
row,Binder,SPOT peptide array binding signal intensity
1,KFIPSRPAPKPPSSA,51

# Biological target: CaRvs167-3
# Experiment: as above
# Protocol: as §1
row,Binder,SPOT peptide array binding signal intensity
1,KFIPSRPAPKPPSSA,2

# Biological target: CaSho1
# Experiment: as above
# Protocol: as §1
row,Binder,SPOT peptide array binding signal intensity
1,KFIPSRPAPKPPSSA,≤ 0

# Biological target: CaSla1-D1-D2
# Experiment: as above
# Protocol: as §1
row,Binder,SPOT peptide array binding signal intensity
1,KFIPSRPAPKPPSSA,1010

# Biological target: CaSla1-D3
# Experiment: as above
# Protocol: as §1
row,Binder,SPOT peptide array binding signal intensity
1,KFIPSRPAPKPPSSA,65.5

# Biological target: ScAbp1
# Experiment: as above
# Protocol: as §1
row,Binder,SPOT peptide array binding signal intensity
1,KFIPSRPAPKPPSSA,323

# Biological target: ScBbc1
# Experiment: as above
# Protocol: as §1
row,Binder,SPOT peptide array binding signal intensity
1,KFIPSRPAPKPPSSA,716

# Biological target: ScBem1-D1
# Experiment: as above
# Protocol: as §1
row,Binder,SPOT peptide array binding signal intensity
1,KFIPSRPAPKPPSSA,≤ 0

# Biological target: ScBzz1-D1
# Experiment: as above
# Protocol: as §1
row,Binder,SPOT peptide array binding signal intensity
1,KFIPSRPAPKPPSSA,87

# Biological target: ScBzz1-D2
# Experiment: as above
# Protocol: as §1
row,Binder,SPOT peptide array binding signal intensity
1,KFIPSRPAPKPPSSA,8

# Biological target: ScCyk3
# Experiment: as above
# Protocol: as §1
row,Binder,SPOT peptide array binding signal intensity
1,KFIPSRPAPKPPSSA,1

# Biological target: ScFus1
# Experiment: as above
# Protocol: as §1
row,Binder,SPOT peptide array binding signal intensity
1,KFIPSRPAPKPPSSA,0.5

# Biological target: ScHof1
# Experiment: as above
# Protocol: as §1
row,Binder,SPOT peptide array binding signal intensity
1,KFIPSRPAPKPPSSA,1

# Biological target: ScHse1
# Experiment: as above
# Protocol: as §1
row,Binder,SPOT peptide array binding signal intensity
1,KFIPSRPAPKPPSSA,≤ 0

# Biological target: ScLsb1
# Experiment: as above
# Protocol: as §1
row,Binder,SPOT peptide array binding signal intensity
1,KFIPSRPAPKPPSSA,51.8

# Biological target: ScLsb2
# Experiment: as above
# Protocol: as §1
row,Binder,SPOT peptide array binding signal intensity
1,KFIPSRPAPKPPSSA,288

# Biological target: ScLsb3
# Experiment: as above
# Protocol: as §1
row,Binder,SPOT peptide array binding signal intensity
1,KFIPSRPAPKPPSSA,982

# Biological target: ScLsb4
# Experiment: as above
# Protocol: as §1
row,Binder,SPOT peptide array binding signal intensity
1,KFIPSRPAPKPPSSA,13

# Biological target: ScMyo3
# Experiment: as above
# Protocol: as §1
row,Binder,SPOT peptide array binding signal intensity
1,KFIPSRPAPKPPSSA,2740

# Biological target: ScMyo5
# Experiment: as above
# Protocol: as §1
row,Binder,SPOT peptide array binding signal intensity
1,KFIPSRPAPKPPSSA,1420

# Biological target: ScNbp2
# Experiment: as above
# Protocol: as §1
row,Binder,SPOT peptide array binding signal intensity
1,KFIPSRPAPKPPSSA,8490

# Biological target: ScPex13
# Experiment: as above
# Protocol: as §1
row,Binder,SPOT peptide array binding signal intensity
1,KFIPSRPAPKPPSSA,2800

# Biological target: ScRvs167
# Experiment: as above
# Protocol: as §1
row,Binder,SPOT peptide array binding signal intensity
1,KFIPSRPAPKPPSSA,396

# Biological target: ScSho1
# Experiment: as above
# Protocol: as §1
row,Binder,SPOT peptide array binding signal intensity
1,KFIPSRPAPKPPSSA,18

# Biological target: ScSla1-D1-D2
# Experiment: as above
# Protocol: as §1
row,Binder,SPOT peptide array binding signal intensity
1,KFIPSRPAPKPPSSA,1290

# Biological target: ScSla1-D3
# Experiment: as above
# Protocol: as §1
row,Binder,SPOT peptide array binding signal intensity
1,KFIPSRPAPKPPSSA,769

# Biological target: SpAbp1-D1
# Experiment: as above
# Protocol: as §1
row,Binder,SPOT peptide array binding signal intensity
1,KFIPSRPAPKPPSSA,602

# Biological target: SpBbc1
# Experiment: as above
# Protocol: as §1
row,Binder,SPOT peptide array binding signal intensity
1,KFIPSRPAPKPPSSA,110

# Biological target: SpBzz1-D1
# Experiment: as above
# Protocol: as §1
row,Binder,SPOT peptide array binding signal intensity
1,KFIPSRPAPKPPSSA,1050

# Biological target: SpBzz1-D2
# Experiment: as above
# Protocol: as §1
row,Binder,SPOT peptide array binding signal intensity
1,KFIPSRPAPKPPSSA,32.8

# Biological target: SpCyk3
# Experiment: as above
# Protocol: as §1
row,Binder,SPOT peptide array binding signal intensity
1,KFIPSRPAPKPPSSA,≤ 0

# Biological target: SpHof1
# Experiment: as above
# Protocol: as §1
row,Binder,SPOT peptide array binding signal intensity
1,KFIPSRPAPKPPSSA,9.75

# Biological target: SpHof1-2
# Experiment: as above
# Protocol: as §1
row,Binder,SPOT peptide array binding signal intensity
1,KFIPSRPAPKPPSSA,9.25

# Biological target: SpHof1-3
# Experiment: as above
# Protocol: as §1
row,Binder,SPOT peptide array binding signal intensity
1,KFIPSRPAPKPPSSA,144

# Biological target: SpHse1
# Experiment: as above
# Protocol: as §1
row,Binder,SPOT peptide array binding signal intensity
1,KFIPSRPAPKPPSSA,140

# Biological target: SpLsb1
# Experiment: as above
# Protocol: as §1
row,Binder,SPOT peptide array binding signal intensity
1,KFIPSRPAPKPPSSA,62

# Biological target: SpLsb4
# Experiment: as above
# Protocol: as §1
row,Binder,SPOT peptide array binding signal intensity
1,KFIPSRPAPKPPSSA,865

# Biological target: SpMyo1
# Experiment: as above
# Protocol: as §1
row,Binder,SPOT peptide array binding signal intensity
1,KFIPSRPAPKPPSSA,3260

# Biological target: SpNbp2
# Experiment: as above
# Protocol: as §1
row,Binder,SPOT peptide array binding signal intensity
1,KFIPSRPAPKPPSSA,1060

# Biological target: SpPex13
# Experiment: as above
# Protocol: as §1
row,Binder,SPOT peptide array binding signal intensity
1,KFIPSRPAPKPPSSA,90

# Biological target: SpRvs167
# Experiment: as above
# Protocol: as §1
row,Binder,SPOT peptide array binding signal intensity
1,KFIPSRPAPKPPSSA,319

# Biological target: SpSla1-D1-D2
# Experiment: as above
# Protocol: as §1
row,Binder,SPOT peptide array binding signal intensity
1,KFIPSRPAPKPPSSA,≤ 0

# Biological target: SpSla1-D3
# Experiment: as above
# Protocol: as §1
row,Binder,SPOT peptide array binding signal intensity
1,KFIPSRPAPKPPSSA,≤ 0
